The results in this text go back to ChEMBL document CHEMBL4513216, “Probing the Open Global Health Chemical Diversity Library for Multistage-Active Starting Points for Next-Generation Antimalarials” (ACS Infect Dis, 2020).

Structures are written as SMILES. In all, about 69,000 compounds went through this assay and about 8,600 (12%) showed an effect of 50% or more. For the sample, strong results were picked, then their nearest neighbours and some compounds at random.

For this experiment, the system named is Plasmodium berghei. The experiment can be described thus: Screen against P. berghei liver stage (PbLuc), transformed with Luciferase, at 10uM. Particulars: tested at 10 uM. Format: functional, HepG2.
In the case of `O=C(COc1ccc(Cl)cc1Cl)N1CCCSCC1CN1CCOCC1` (centres undefined), the INHIBITION is given as 60.1%.

As for `CCn1ncc2c1C(COCC1CC1)CN(S(=O)(=O)N(C)C)C2` (centres undefined), the INHIBITION was 35.1%.

In the case of `Cc1nn(C(C)C)c2cnn(CC(=O)N3CCN(C)CC3)c12`, the INHIBITION is on record as 21.7%.

As to `O=C(NCc1nnc2n1CCCCC2)N(CC1CCOC1)C1CC1` (centres undefined), the INHIBITION is reported as 55%.

With `CCS(=O)(=O)NCCNC(C)(C)c1nc(C)cs1`, the INHIBITION was -7.72%.

As for `CCNc1ncc(C(=O)N(C)C(C)c2ccc3c(c2)OCCO3)cn1` (centres undefined), the INHIBITION is on record as 15.8%.

With `CC(C)Cc1noc(C2CCCCN2C(=O)CCc2cnn(C)c2)n1` (centres undefined), the INHIBITION amounted to 32.2%.

For the compound `CCN1CCC2(CC1)CC(NC(=O)c1csnn1)c1ccccc1O2` (centres undefined), the INHIBITION came out at 41.2%.

As to `Cc1ccc(O[C@@H]2C[C@H]3CN(Cc4nccn4C)CCN3C2)cc1`, the INHIBITION worked out at -15.7%.

Consider `CCNC(=O)c1cc(OC)c2cc(F)cc(C)c2n1`, for which the INHIBITION is recorded as -8.41%.

Take `O=C(c1cc(C2CCCC2)no1)N1CCCCC1`: the INHIBITION is recorded as -12.5%.

Take `CN(C)C[C@]12COC[C@H]1CN(Cc1ccccn1)C2`: the INHIBITION is 87.7%.

On to `CNC(=O)N1CC[C@@H]2CN(CCc3cccc(OC)c3)S(=O)(=O)[C@@H]2CC1`, for which the INHIBITION is 8.31%.

On to `O=C1CCC[C@]2(CN(S(=O)(=O)N3CCCCC3)C[C@H]2c2cccnc2)N1`, for which the INHIBITION stood at 17.4%.

Regarding `CN(Cc1cc(Cl)ccc1Cl)Cc1ncnn1C`, the INHIBITION is given as 15.9%.

Turning to `CS(=O)(=O)c1ccc(C(=O)N2CCCC(n3cccn3)C2)cc1` (centres undefined), the INHIBITION is 18.8%.

In the case of `CC1CCCCN1CCNC(=O)c1ccn(-c2ccc(F)cc2)n1` (centres undefined), the INHIBITION is recorded as 34.1%.

In the case of `Cc1ccc(C2CCCN2S(=O)(=O)N(C)Cc2cnccn2)o1` (centres undefined), the INHIBITION is on record as 37.9%.

Regarding `Cc1ccc(CN2C[C@H](N3CCOCC3)[C@@H]3OCCC[C@@H]32)o1`, the INHIBITION is on record as -22.1%.

`CC(=O)N1CCc2[nH]cnc2C12CCN(C(=O)CCn1cccn1)CC2`: the INHIBITION is 35.2%.

Turning to `COC(=O)c1cccc(C2CNCCN2C(C)=O)c1` (centres undefined), the INHIBITION worked out at 24.99%.

As to `O=C1CN(Cc2cn(CC3CCCN(C4CCSCC4)C3)nn2)CCN1` (centres undefined), the INHIBITION is recorded as 54.5%.

Take `CC(C)(O)C1CCCN(C(=O)Nc2nc(-c3ccccc3)ns2)C1` (centres undefined): the INHIBITION is -62.8%.

Take `NC(=O)CN(C(=O)Cc1cccc(C(F)(F)F)c1)C1CCCC1`: the INHIBITION was -23.1%.

As for `CC(C)(C)C(=O)CN1CCc2ccccc2NCCC1=O`, the INHIBITION is reported as 15.4%.

In the case of `O=C(O)c1cnc2c(Br)cccc2c1O`, the INHIBITION was 27.5%.

For `CN1CC(=O)N(c2ccsc2)CC12CCN(C(=O)c1ccccc1)C2` (centres undefined), the INHIBITION is reported as 45.5%.

As for `CCOC(=O)[C@@H]1[C@@H](c2ccccc2)CN2CCN(C(=O)N(C)C)C[C@H]12`, the INHIBITION is listed as 32.1%.

As to `NCCC(=O)N1CCC2(CC1)CN(C(=O)Cc1cccc(Cl)c1)CCO2`, the INHIBITION is on record as -4.76%.

For `CCCC(=O)N1Cc2ccccc2CC2(CCN(C)C2)C1` (centres undefined), the INHIBITION is reported as 40%.

As for `CCOCC(=O)N1Cc2[nH]nc(COCC3CC3)c2C1`, the INHIBITION came out at 2.4%.

`Cc1ncc(C(=O)N2CC(C(=O)N3CCCCCC3)C2)c(C)n1`: the INHIBITION was 27.7045%.

Take `CC(C(N)=O)N(C)Cc1ccccc1C(F)(F)F` (centres undefined): the INHIBITION is reported as 56.8%.

On to `CCn1cnnc1CNC(=O)NC(C)c1ccccn1` (centres undefined), for which the INHIBITION is recorded as 57.8%.

Regarding `Cc1ccc2c(c1)CCC21CCN(C(=O)CN(C)C)CC1`, the INHIBITION is given as 38.5%.

In the case of `CCc1c(C)nc(N)nc1NCCSCc1[nH]cnc1C`, the INHIBITION was determined as 69.4%.

Take `Cn1cc(C2CCCN2Cc2csc(Cc3ccccc3)n2)cn1` (centres undefined): the INHIBITION is 35.9%.

`CCC(C)(N)c1nc(=O)c(C)c(C)[nH]1` (centres undefined): the INHIBITION was 43.6%.

Consider `CCC1=NN2C(=N)C(=Cc3cccn3-c3ccc(Cl)cc3)C(=O)N=C2S1`, for which the INHIBITION amounted to 76.7%.

In the case of `O=C1CN(c2ccc(C(=O)N3CCc4ccccc43)cn2)CCN1`, the INHIBITION is 49%.

Turning to `O=C1CSC(c2ccncc2)c2c(n(C3CCOCC3)[nH]c2=O)N1` (centres undefined), the INHIBITION is on record as 52.1%.

Regarding `COC(=O)c1cccc(C(=O)N2CCN(c3ccccc3F)CC2)n1`, the INHIBITION came to 30%.

On to `Cc1ncsc1CN1Cc2cn(C)nc2C(COCC2CC2)C1` (centres undefined), for which the INHIBITION turned out to be 43.9%.

Take `O[C@@H]1CCN(CC2CC2)[C@H]1Cc1ccccc1`: the INHIBITION stood at -14.4%.

Regarding `Cc1n[nH]c(C2CN(Cc3nnc(C4CCC4)o3)CCO2)n1` (centres undefined), the INHIBITION turned out to be 0.914%.

For the compound `COCCn1cc2c(n1)C(CNCc1ccc(F)cc1)OCC2` (centres undefined), the INHIBITION came out at 13.5%.

Take `O=C1CC2(CCCNC2)C(=O)N1Cc1ccc(F)cc1` (centres undefined): the INHIBITION is listed as 4.06%.

As to `Cn1cc(C(=O)N2CC[C@@H]3[C@@H]2CCN3Cc2cccnc2)cn1`, the INHIBITION was determined as 10.8%.

`CCc1ccc(C(COC)NC(=O)c2ccc(NC(C)=O)cc2)o1` (centres undefined): the INHIBITION is 18.4%.

Regarding `CCC(CNC(=O)c1ccc(Br)o1)N1CCc2ccccc2C1` (centres undefined), the INHIBITION was 16.8%.

Take `CCc1ccc(CN2CCCCC2c2n[nH]cc2-c2cc(C)no2)cc1` (centres undefined): the INHIBITION was determined as 66.6%.

For `COc1cccc(-n2c(C)cc(C(=O)NCCCC(N)=O)c2C)c1`, the INHIBITION is on record as -5.25%.

With `CCN1CCN(CCCNC(=O)c2cc3ccc(C)cc3nc2C)CC1`, the INHIBITION is on record as 37.2%.

As to `CC1=CC[C@@H]2CN(C(=O)c3ccc(-c4cc[nH]n4)cc3)C[C@@H]2C1`, the INHIBITION was -37.1%.

As to `Cc1nc(CN(CCS(C)(=O)=O)C(C)C)cs1`, the INHIBITION was determined as 53.6%.

Turning to `CC(NC(=O)c1cccs1)C(=O)NS(=O)(=O)c1ccc(C#N)cc1` (centres undefined), the INHIBITION is 42.1%.

As to `O=c1c2cccc(C(F)(F)F)c2ncn1CCN1CCNCC1`, the INHIBITION was -100%.

Regarding `Cc1ccc2c(CC(=O)N(C)CCN(C)C)c(C)[nH]c2c1C`, the INHIBITION amounted to 50.75%.

Consider `COCCN(Cc1ccc(C)cc1)Cc1c[nH]cn1`, for which the INHIBITION was found to be 63.8%.

In the case of `CN(C(=O)c1ccccn1)c1nc2c(s1)CCc1c-2cnn1C`, the INHIBITION is on record as 74.5%.

Consider `CC(CO)CN(Cc1ccccc1)C(=O)c1csc(CN(C)C)n1` (centres undefined), for which the INHIBITION was 13.7%.

Turning to `Cc1cc(Cn2c(=O)c3c(C(F)(F)F)cc(C)nc3n2C)on1`, the INHIBITION worked out at 4.81%.

Take `Cc1cnn(CC(C)NCc2cc(=O)n3cc(C)ccc3n2)c1` (centres undefined): the INHIBITION is -16.1%.

Take `COCc1noc(-c2ccc(N3CCCC3c3ccc(F)cc3)nc2)n1` (centres undefined): the INHIBITION amounted to 18.5%.

Take `Cc1ncc(CN2CCCC(O)(c3ccc(F)cc3)CC2)n1C` (centres undefined): the INHIBITION was found to be 21.255%.

For `CCC[C@@H]1CN(Cc2cc3c(cc2OC)OCO3)C[C@H]1C(=O)O`, the INHIBITION turned out to be 35.1%.

On to `CNC(=O)C1(C)CN(S(=O)(=O)c2cccc(OC)c2)CCO1` (centres undefined), for which the INHIBITION is listed as 11.175%.

Take `COC(=O)c1ccnn1COc1ccc(Cl)cc1`: the INHIBITION was determined as 16%.

Regarding `NCCN1C(=O)CC[C@H]2CN(Cc3ccc4occc4c3)CC[C@H]21`, the INHIBITION was 30.3%.
